# Source: PubChem BioAssay AID687043 (Milwaukee Institute for Drug Discovery, 2013)
# Among all 16,000 compounds or so, about 250 (1.6%) were called active. The sample holds actives, similar compounds and a random draw of the others, so the mix is not that of the screen.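 The calls were made as follows: active = inhibition above the average over every tested compound plus 3 SD (cut at about 40% in these data); inactive = the rest.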
# Test system: Hepatitis C virus NS3 helicase
# Assay: compounds blocking NS3h DNA binding – biochemical, fluorescence polarization, ChemBridge library, primary screen (AID 687043)
# Conditions: NS3h Cy5-dT15 DNA binding, at 100 µM, stronger effect = higher value
row,Compound,inhibition
1,Cc1ccc(C(=O)N/C(=C/c2cccc3ccccc23)C(=O)N2CCCC2)cc1,-0.3% (inactive)
2,CSc1nsc(SC)c1NC(=O)OCC1([N+](=O)[O-])COC(C)(C)OC1,3.2% (inactive)
3,Cc1ccc(/C=N\NC(=O)c2cccnc2)o1,1.6% (inactive)
4,Cc1ccc(N2NC(=O)/C(=C/c3ccc4c(c3)OCO4)C2=O)cc1Cl,5.8% (inactive)
5,Cc1ccc(S(=O)(=O)c2ccc(Sc3ccc(Cl)cc3)cc2)cc1,15.4% (inactive)
6,COc1ccc(Nc2nc(-c3ccccc3)c3cc(C)ccc3n2)cc1,6.7% (inactive)
7,COC(=O)c1cc(NC(=O)c2ccc(OC)cc2)cc(C(=O)OC)c1,1.9% (inactive)
8,O=C(Nc1ccncc1)c1cc2ccccc2o1,11.4% (inactive)
9,O=C(NC(c1ccccc1)c1ccccc1)c1ccc([N+](=O)[O-])cc1Cl,14.7% (inactive)
10,COc1ccc(N2C(=O)C=CC2=O)c([N+](=O)[O-])c1,97.8% (active)
11,O=C(/C=C/c1cc2c(cc1Br)OCO2)c1cccc([N+](=O)[O-])c1,2.3% (inactive)
12,CCN(CC)c1ccc(/C=C2\C(=O)NC(=O)N(c3ccc(OC)cc3)C2=O)c(OC)c1,-5.2% (inactive)
13,CCOc1ccccc1NC(=O)c1ccc(CN2CCOCC2)cc1,6.1% (inactive)
14,COc1ccc(OC)c(C=NN2CCN(Cc3ccc(C)cc3C)CC2)c1,11.9% (inactive)
15,CCCCCCN1C(=O)C(=O)C(=C(O)c2ccccc2)C1c1ccccc1OC (configuration not stated),1.4% (inactive)
16,O=C1N=C(N2CCCC2)S/C1=C\c1cccc(Br)c1,9.8% (inactive)
17,CCN(CC)c1ccc(NC(=O)/C(=C\c2ccccc2)NC(C)=O)cc1,56.6% (active)
18,O=C(Nc1cc(C(F)(F)F)ccc1Cl)C1CC(=O)N(c2ccc(Br)cc2)C1 (configuration not stated),2.2% (inactive)
19,CC(C)Nc1nc(-c2ccc(Cl)cc2)nc2ccccc12,19.8% (inactive)
20,O=c1[nH][nH]c(=O)c2cc(N3CCCC3)ccc12,4.3% (inactive)
21,Cc1ccnc(SC2CC(=O)N(c3ccccc3)C2=O)n1 (configuration not stated),1.2% (inactive)
22,CCOC(=O)c1cc2n(n1)C(C(F)(F)F)CC(c1ccco1)N2 (configuration not stated),1.4% (inactive)
23,COc1cc(/C=C2/SC(=S)NC2=O)ccc1OCCOCCOc1ccc(C)cc1,18.6% (inactive)

row,Compound,inhibition
1,CCC(=O)N1CCN(c2ccc(C(=O)c3ccccc3)cc2F)CC1,-2.8% (inactive)
2,O=C(Nc1ccc(Cl)c(Cl)c1)Nc1nnc(-c2ccc(F)cc2)s1,21.5% (inactive)
3,COc1ccc(C(=O)Oc2ccc3oc(=O)cc(C)c3c2)cc1OC,48.9% (active)
4,CC(C)n1c(O)c(C2=c3ccccc3=NC2=O)sc1=S,6.8% (inactive)
5,CC(C)(C)C(=O)COc1ccc2c(-c3ccccc3)cc(=O)oc2c1,14.2% (inactive)
6,O=C(COc1ccc(Br)cc1)Nc1cccc2nsnc12,6% (inactive)
7,CCC1=NN2C(=N)/C(=C/c3cc(Br)c(OCc4ccc(F)cc4)c(OC)c3)C(=O)N=C2S1,10.4% (inactive)
8,N/C(=N/OC(=O)c1ccccc1F)c1ccc(Br)cc1,-3.4% (inactive)
9,O=C(CC(Nc1ccc2ncccc2c1)c1ccc(F)cc1)c1ccccc1 (configuration not stated),3.6% (inactive)
10,COc1ccc(Cl)cc1NC(=O)Cn1nc([N+](=O)[O-])cc1C,11.3% (inactive)
11,COc1ccc(CC(=O)Nc2cc(NC(=O)Cc3ccc(OC)cc3)cc(C(=O)NC(C)(C)C)c2)cc1,8.2% (inactive)
12,CC(=O)n1nc(C)c2c(-c3ccccc3)c3cc(Br)ccc3nc21,0.3% (inactive)
13,CCOc1cc(/C=C2\C=C(c3ccc(C)cc3)OC2=O)ccc1OC(C)=O,-4.9% (inactive)
14,Cc1ccc([N+](=O)[O-])cc1NC(=O)C1CC1(c1ccccc1)c1ccccc1 (configuration not stated),1.8% (inactive)
15,COc1cc(/C=C2/C(=O)NC(=O)N(c3ccc(C)cc3)C2=O)ccc1OCCOc1ccc([N+](=O)[O-])cc1,20.3% (inactive)
16,Cc1cc(/C=C(/C#N)C(=O)Nc2ccc(F)cc2)c(C)n1-c1ccc(Cl)cc1,-2.8% (inactive)
17,O=C1NN(c2ccccc2)C(=O)/C1=C/c1c(Cl)cccc1Cl,8.3% (inactive)
18,C=CCN1C(=O)/C(=C\c2cc(Cl)c(O)c(Cl)c2)SC1=S,21.3% (inactive)
19,Cc1ccc(COc2ccc3oc(C)c(C(=O)O)c3c2)cc1,5.2% (inactive)
20,COC(=O)C(NC(=O)c1ccccc1)C12CC3CC(CC(C3)C1)C2 (configuration not stated),7.5% (inactive)
21,Cc1ccc(CCC(=O)Nc2ncc(Cc3ccc(F)cc3)s2)o1,-10.4% (inactive)
22,Cc1cc(C)cc(N2C(=O)NC(=O)/C(=C\c3ccc(F)cc3)C2=O)c1,21.8% (inactive)
23,O=C(O)CC1S/C(=N\N=C2/C(=O)Nc3ccccc32)N(c2ccc(O)cc2)C1=O (configuration not stated),1.8% (inactive)

row,Compound,inhibition
1,COc1ccc(C2CC(=O)C3=C(C2)Nc2ccccc2NC3c2cccc(Cl)c2)cc1 (configuration not stated),9.2% (inactive)
2,O=C(CN(c1cccc(Br)c1)S(=O)(=O)c1ccccc1)N1CCOCC1,3.1% (inactive)
3,Cc1ccc(C(=O)Nc2ccc(C(C)C)cc2)cc1C,3.2% (inactive)
4,O=C(Nc1ccc(Cl)cc1)/C(=C\c1cccc([N+](=O)[O-])c1)NC(=O)c1cccs1,0.7% (inactive)
5,O=c1oc(-c2ccco2)nc2ccc(Cl)cc12,-3.4% (inactive)
6,COc1ccccc1N1CCN(C(=O)c2cnn3c2NC(c2ccc(Br)cc2)CC3C(F)(F)F)CC1 (configuration not stated),7.2% (inactive)
7,Cc1oc2cc(Br)c(O)cc2c1C(=O)OC(C)C,9.4% (inactive)
8,CCOC(=O)C1=C(C)N=c2s/c(=C\c3ccc(C)o3)c(=O)n2C1c1cccc(OC)c1 (configuration not stated),20.2% (inactive)
9,CCOc1cc(/C=c2\sc3nc4ccccc4n3c2=O)ccc1OC(C)c1ccccc1 (configuration not stated),2.5% (inactive)
10,COc1cc(C=C2C(=O)NC(=O)NC2=O)ccc1OCCOc1ccc([N+](=O)[O-])cc1,52.6% (active)
11,N#Cc1c(N)nc2sc(C(=O)Nc3ccccc3)c(N)c2c1-c1ccco1,65.7% (active)
12,Cc1ccc(C(=O)C[n+]2cc(-c3ccccc3)n3c2CCCCC3)cc1,54.5% (active)
13,CC(=O)C1=C(C)NC(C)=C(C(C)=O)C1c1cn(-c2ccccc2)nc1-c1cccs1,15.6% (inactive)
14,CCOc1ccc(NC(=O)C2=C(C)NC(=S)NC2c2c(OC)ccc3ccccc23)cc1 (configuration not stated),6.9% (inactive)
15,O=C(NC(=S)Nc1ccc2oc(-c3cccnc3)nc2c1)c1ccc(Cl)cc1,-3.5% (inactive)
16,O=C1NC(=Nc2ccc(F)cc2)S/C1=C\c1cccs1,12.6% (inactive)
17,O=C(CCc1ccccc1)N1N=C(c2cccc([N+](=O)[O-])c2)CC1(O)C(F)(F)F (configuration not stated),8.7% (inactive)
18,CC(Oc1cccc(Cl)c1)C(=O)Nc1ccccc1C(=O)N1CCN(Cc2ccccc2)CC1 (configuration not stated),0.3% (inactive)
19,COc1ccc2oc(=O)c(-c3ccc(I)cc3)cc2c1,1.3% (inactive)
20,O=C(Cn1cncn1)c1ccc(F)c(F)c1,-2.3% (inactive)
21,COc1ccc(C2=N/C(=C/c3ccccc3OC)C(=O)N2c2ccccc2)cc1,8.2% (inactive)
22,COc1ccc(Br)cc1/C=C1/SC(=S)N(c2cccc(C(F)(F)F)c2)C1=O,11.5% (inactive)
23,CCOC(=O)c1ccc(NC(=O)CN(c2cccc([N+](=O)[O-])c2)S(=O)(=O)c2ccccc2)cc1,24.9% (inactive)

row,Compound,inhibition
1,O=c1c2c(nc3cc(-c4cccc(F)c4)[nH]n13)CCS2,57.3% (active)
2,O=c1c(Cl)c(Cl)cnn1Cc1c(Cl)ccc(Cl)c1Cl,5% (inactive)
3,O=C(NC(Cc1ccc(O)cc1)C(=O)O)/C(=C/c1ccccc1)NC(=O)c1ccccc1 (configuration not stated),-11.5% (inactive)
4,O=C(COc1ccc(Br)cc1)Nc1cccc(C(F)(F)F)c1,3.2% (inactive)
5,Oc1ccc(Br)cc1CN1CCN(Cc2ccccn2)CC1,-7.5% (inactive)
6,Cc1ccc2c(C)[n+](C)ccn12,15.6% (inactive)
7,O=[N+]([O-])c1ccc2c(c1)S(=O)(=O)N=C2Nc1cccnc1,-7.4% (inactive)
8,Cc1cccc(OCCOc2ccc(Cl)cc2/C=C2/SC(=S)N(C)C2=O)c1,23.2% (inactive)
9,CCOC(=O)c1ccc(NC(=O)c2ccccc2OC)cc1,17.7% (inactive)
10,COc1ccc(-c2nc3cc(NC(=O)C(C)C)ccc3o2)cc1OC,-6.3% (inactive)
11,O=C(Nc1ccc(Oc2ccccc2)cc1)c1ccco1,12% (inactive)
12,FC(F)(F)c1cc(/C=C/c2ccccc2)n[nH]1,10.2% (inactive)
13,O=C1C2ON(c3ccccc3)C(c3ccc(Br)cc3)C2C(=O)N1c1ccccc1C(F)(F)F (configuration not stated),13.4% (inactive)
14,Cc1ccc(NC2=CC(=O)C=CC2=O)c(C)c1,-2.9% (inactive)
15,COc1ccc2c(Cl)c(C(=O)NCc3ccc4c(c3)OCO4)sc2c1,17% (inactive)
16,COc1ccc(-c2nc3sc(-c4ccc(OC)cc4)nc3s2)cc1,6% (inactive)
17,O=C(c1ccncc1)N1N=C(c2ccc(Cl)cc2)CC1(O)C(F)(F)F (configuration not stated),13.4% (inactive)
18,O=C1c2ccc(C(c3ccc4c(c3)C(=O)N(c3ccccc3)C4=O)(C(F)(F)F)C(F)(F)F)cc2C(=O)N1c1ccccc1,8.7% (inactive)
19,FC(F)(F)c1ccc(/C=N\N2CCN(Cc3cccc4ccccc34)CC2)cc1,3.6% (inactive)
20,COc1cccc(C=C2C(=O)NC(=O)NC2=O)c1O,15.5% (inactive)
21,Cc1ccc2[nH]c(C)c(CN3CCOCC3)c(=O)c2c1,-1.6% (inactive)
22,CC(C)Oc1ccc(/C=C(/NC(=O)c2ccccc2)C(=O)Nc2ccccc2)cc1,14.7% (inactive)
23,CCOC(=O)c1ccc(-c2ccc(/C=C(/C#N)C(=O)Nc3ccc4ccccc4c3)o2)cc1,-1.8% (inactive)
